Measured values as given in paper PMC9574860, “Chemical Toolkit for PARK7: Potent, Selective, and High-Throughput” (Journal of Medicinal Chemistry, 2022).
Among all 7,900 compounds or so, about 400 (5.1%) showed an effect of 50% or more. For the sample, strong results were picked, then their nearest neighbours and some compounds at random.

Target: Parkinson's disease protein 7 (PARK7/DJ1) (human, UniProt Q99497)
Assay: primary screen, percent inhibition; read as competition with a fluorescent probe by fluorescence polarization; higher = more effect of the substance
Conditions: 100 µM
How it was run: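 Covalent fragments at 100 μM final were incubated 2 h with 0.2 μM PARK7, then 20 nM probe JYQ-107 added for a further 2 h. Fluorescence polarization read at 480/520 nm; relative FP loss versus reference controls gave remaining enzyme activity.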

Parkinson's disease protein 7 (PARK7/DJ1), sequence (Q99497 whole entry, looked up): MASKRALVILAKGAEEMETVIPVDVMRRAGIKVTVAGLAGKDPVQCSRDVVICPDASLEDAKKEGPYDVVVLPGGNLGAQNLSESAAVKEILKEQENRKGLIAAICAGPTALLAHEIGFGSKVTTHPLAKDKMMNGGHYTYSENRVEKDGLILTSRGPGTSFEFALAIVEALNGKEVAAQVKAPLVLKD

Compound	Inhibition % [%]
O=C(O)c1ccc(S(=O)(=O)F)c(Cl)c1	94.7
C=CC(=O)Nc1ccc2c(c1)CCC2	7.23
NC(=O)c1coc(C(=O)CCl)c1	96.3
N#Cc1cnc(OCC(F)(F)F)cn1	4.9
O=C(CCl)Nc1ccc(-c2ccccc2)cc1	4.3
O=S(=O)(F)c1coc2ccccc12	10.5
C=CCNS(=O)(=O)C=Cc1ccccc1	7.29
C=CC(=O)NC1CCCN(c2ccc(F)cc2C)C1 (centres unmarked)	6.65
CCN(C(=O)Cn1cnc(C#N)n1)C1=CCCCC1	6.47
Cn1nccc1[C@@H]1OCC[C@H]1CN1CC=C(B(O)O)CC1	44.8
CCc1cc(S(=O)(=O)n2ccnc2)ccc1OC	7.72
NS(=O)(=O)c1ccc(CCNC(=O)CCl)cc1	17.2
CC1(C)OB(c2cc(Cl)ccc2N)OC1(C)C	13.4
O=C(CCl)Nc1ccc2c(c1)oc1ccccc12	62.9
C=CC(=O)NCCC1CCOC1 (centres unmarked)	4.58
O=C(O)c1ccc(CS)cc1	17.3
C=CC(=O)N1CCCC(c2nc(C)c(C)s2)C1 (centres unmarked)	6.18
O=C(Cc1ccc(S(=O)(=O)F)cc1)Nc1ccccc1Cl	12.8
CN(Cc1cc(Br)cs1)C(=O)CCl	42.9

Compound	Inhibition % [%]
CN(C)CCOc1ccccc1B1OC(C)(C)C(C)(C)O1	6.97
CN(C(=O)CC1OCCCO1)C1CCCCC1	3.82
C=CC(=O)NC(C)(C)c1noc(C(C)(C)C)n1	17.1
C=CC(=O)NC(C)(C)c1cnn(C)c1	3.17
CN(CCOc1ccc(Cl)cc1)C(=O)CCl	63.6
Cc1nc(S)c(C#N)cc1C(=O)Nc1ccccc1	10.1
Cc1ccc(Cc2cnc(NC(=O)CCl)s2)cc1	7.26
O=C(CCl)Nc1cccc(S(=O)(=O)N=C2CCCN2)c1	18.3
Cc1ccccc1N1CCN(C(=O)n2ccnc2)CC1	8.38
Cc1cc(C(=O)CCl)c(C)n1CC1CCCO1 (centres unmarked)	3.43
COc1cc(S(=O)(=O)n2cccn2)ccc1F	1.65
CCOc1ccc(CN(C)C(=O)CCl)cc1	67.6
Cc1ccc(Sc2ccc(NC(=O)CCl)cc2)cc1C	34.5
COC(=O)c1ccc(Cl)cc1S(=O)(=O)F	96.1
CCOc1ccncc1S(=O)(=O)Oc1cccc(F)c1	58.4
C=CC(=O)NC1CSC1(C)C (centres unmarked)	6.84
Cc1nn(-c2ccccc2)c(C)c1C=C(C#N)C(=O)O	6.36
C=CC(=O)Nc1ccc2ccc(=O)n(C)c2c1	7.33
CCN(C(=O)CCl)C1CCCCC1	9.37
